Measured values reported in PubChem BioAssay AID1159580 (chemical genetic matrix, 2015).
The campaign covered roughly 5,500 compounds. About 2,000 (36%) were called active. Not shown: some 18% with an inconclusive outcome. The list shows a part of the results. Values without a mark were called inactive. Cut-off read from the data, not from the text of the source: active = normalized growth mostly below about 0.91 (no sharp cut-off); inconclusive = no clear call, values can overlap the other calls; inactive = mostly above about 0.92.

Assay: chemical genetic growth profiling, strain panel (AID 1159580);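 note: tested at 20 µM; growth read once vehicle control cultures reached saturation at 30 °C; 1 = growth at the plate median or of vehicle wells; lower values mean less growth of the strain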
Settings: S. cerevisiae deletion strains, growth OD
[1] = locus YHR030C, strain SLT2, stronger effect = lower value
[2] = locus YHR079C, strain IRE1, stronger effect = lower value
[3] = locus YJL095W, strain BCK1, stronger effect = lower value
[4] = locus YJR066W, strain TOR1, stronger effect = lower value
[5] = locus YLR113W, strain HOG1, stronger effect = lower value
[6] = locus YNL183C, strain NPR1, stronger effect = lower value
[7] = locus YOR231W, strain MKK1, stronger effect = lower value
[8] = locus YPL256C, strain CLN2, stronger effect = lower value
[9] = locus YDL101C, strain DUN1, stronger effect = lower value

CC(c1cc2ccccc2s1)N(O)C(N)=O (configuration not stated)
normalized growth [1]: 1.01 | normalized growth [2]: 0.964 | normalized growth [3]: 0.981 | normalized growth [4]: 0.941 | normalized growth [5]: 0.944 | normalized growth [6]: 0.892 | normalized growth [7]: 0.967 | normalized growth [8]: 0.976

O=C(O)C1c2ccccc2C(=O)N(Cc2ccc3c(c2)OCO3)C1c1cccnc1 (configuration not stated)
normalized growth (locus YAL013W, strain DEP1, stronger effect = lower value): 1.02 | normalized growth (locus YBR229C, strain ROT2, stronger effect = lower value): 1.01 | normalized growth (locus YCL061C, strain MRC1, stronger effect = lower value): 0.994 | normalized growth [9]: 1.01 | normalized growth (locus YDL134C, strain PPH21, stronger effect = lower value): 0.993 | normalized growth (locus YDR150W, strain NUM1, stronger effect = lower value): 0.978 | normalized growth (locus YEL061C, strain CIN8, stronger effect = lower value): 1.04 | normalized growth (locus YGR078C, strain PAC10, stronger effect = lower value): 1.04 | normalized growth [1]: 1.05 | normalized growth (locus YHR087W, strain rtc3, stronger effect = lower value): 1.01 | normalized growth (locus YJR043C, strain POL32, stronger effect = lower value): 0.996 | normalized growth (locus YJR075W, strain HOC1, stronger effect = lower value): 1.03 | normalized growth (locus YKL190W, strain CNB1, stronger effect = lower value): 0.989 | normalized growth (locus YLR039C, strain RIC1, stronger effect = lower value): 1.01 | normalized growth (locus YLR058C, strain SHM2 (second series), stronger effect = lower value): 0.997 | normalized growth (locus YLR085C, strain ARP6, stronger effect = lower value): 1.02 | normalized growth (locus YLR262C, strain YPT6, stronger effect = lower value): 0.971 | normalized growth (locus YML094W, strain GIM5, stronger effect = lower value): 1.04 | normalized growth (locus YMR219W, strain ESC1, stronger effect = lower value): 1 | normalized growth (locus YMR263W, strain SAP30, stronger effect = lower value): 1 | normalized growth (locus YNL128W, strain TEP1, stronger effect = lower value): 0.993 | normalized growth (locus YNL153C, strain GIM3, stronger effect = lower value): 1.01 | normalized growth (locus YNL298W, strain CLA4 (second series), stronger effect = lower value): 1.04 | normalized growth (locus YNL322C, strain KRE1, stronger effect = lower value): 1.02 | normalized growth (locus YNR030W, strain Alg12, stronger effect = lower value): 1 | normalized growth (locus YPL055C, strain LGE1, stronger effect = lower value): 1.03 | normalized growth (locus YPL241C, strain CIN2, stronger effect = lower value): 0.971 | normalized growth (locus YPR135W, strain CTF4, stronger effect = lower value): 0.982

O=C(NCc1ccc2c(c1)OCO2)c1cc2ccccc2s1
normalized growth (locus YAR019C, strain CDC15, stronger effect = lower value): 0.858 (active) | normalized growth (locus YBL105C, strain PKC1, stronger effect = lower value): 0.867 (active) | normalized growth (locus YBR135W, strain CKS1, stronger effect = lower value): 0.87 (active) | normalized growth (locus YBR136W, strain MEC1, stronger effect = lower value): 0.866 (active) | normalized growth (locus YBR160W, strain CDC28, stronger effect = lower value): 0.873 (active) | normalized growth (locus YDL017W, strain CDC7, stronger effect = lower value): 0.877 (active) | normalized growth (locus YDL028C, strain MPS1, stronger effect = lower value): 0.9 | normalized growth [9]: 0.912 | normalized growth (locus YDL108W, strain KIN28, stronger effect = lower value): 0.888 (active) | normalized growth (locus YDL132W, strain cdc53, stronger effect = lower value): 0.851 (active) | normalized growth (locus YDL214C, strain PRR2, stronger effect = lower value): 0.58 (active) | normalized growth (locus YDR052C, strain DBF4, stronger effect = lower value): 0.933 | normalized growth (locus YDR054C, strain cdc34, stronger effect = lower value): 0.648 (active) | normalized growth (locus YDR226W, strain ADK1, stronger effect = lower value): 0.874 (active) | normalized growth (locus YDR477W, strain SNF1, stronger effect = lower value): 0.422 (active) | normalized growth (locus YER123W, strain YCK3, stronger effect = lower value): 0.396 (active) | normalized growth (locus YER133W, strain GLC7, stronger effect = lower value): 0.298 (active) | normalized growth (locus YFL009W, strain cdc4, stronger effect = lower value): 0.858 (active) | normalized growth (locus YFL029C, strain CAK1, stronger effect = lower value): 0.852 (active) | normalized growth (locus YFR003C, strain YPI1, stronger effect = lower value): 0.872 (active) | normalized growth (locus YFR019W, strain FAB1, stronger effect = lower value): 0.625 (active) | normalized growth (locus YFR028C, strain CDC14, stronger effect = lower value): 0.864 (active) | normalized growth (locus YGR040W, strain KSS1, stronger effect = lower value): 0.459 (active) | normalized growth (locus YGR052W, strain FMP48, stronger effect = lower value): 0.406 (active) | normalized growth (locus YGR092W, strain DBF2, stronger effect = lower value): 0.3 (active) | normalized growth [1]: 0.14 (active) | normalized growth [2]: 0.178 (active) | normalized growth (locus YHR082C, strain KSP1, stronger effect = lower value): 0.571 (active) | normalized growth (locus YHR205W, strain SCH9, stronger effect = lower value): 0.678 | normalized growth (locus YIL147C, strain SLN1, stronger effect = lower value): 0.871 (active) | normalized growth [3]: 0.144 (active) | normalized growth (locus YJL128C, strain PBS2, stronger effect = lower value): 0.854 | normalized growth (locus YJL157C, strain FAR1, stronger effect = lower value): 0.622 (active) | normalized growth (locus YJR016C, strain ILV3, stronger effect = lower value): 0.87 (active) | normalized growth (locus YJR066W, strain TOR1 (second series), stronger effect = lower value): 0.155 (active) | normalized growth [4]: 0.432 (active) | normalized growth (locus YKL048C, strain ELM1, stronger effect = lower value): 0.443 (active) | normalized growth (locus YKL067W, strain YNK1, stronger effect = lower value): 0.675 (active) | normalized growth (locus YKL101W, strain HSL1, stronger effect = lower value): 0.573 (active) | normalized growth (locus YKL193C, strain SDS22, stronger effect = lower value): 0.882 (active) | normalized growth (locus YKL203C, strain TOR2, stronger effect = lower value): 0.258 (active) | normalized growth [5]: 0.626 (active) | normalized growth (locus YLR133W, strain CKI1, stronger effect = lower value): 0.675 (active) | normalized growth (locus YLR403W, strain SFP1, stronger effect = lower value): 0.583 (active) | normalized growth (locus YML070W, strain DAK1, stronger effect = lower value): 0.54 (active) | normalized growth (locus YMR001C, strain CDC5, stronger effect = lower value): 0.837 (active) | normalized growth (locus YMR205C, strain PFK2 (second series), stronger effect = lower value): 0.692 (active) | normalized growth (locus YMR277W, strain FCP1, stronger effect = lower value): 0.829 (active) | normalized growth (locus YNL006W, strain LST8, stronger effect = lower value): 0.849 (active) | normalized growth (locus YNL020C, strain ARK1, stronger effect = lower value): 0.663 (active) | normalized growth (locus YNL161W, strain CBK1, stronger effect = lower value): 0.868 (active) | normalized growth [6]: 0.322 (active) | normalized growth (locus YNL207W, strain RIO2, stronger effect = lower value): 0.822 (active) | normalized growth (locus YNL222W, strain SSU72, stronger effect = lower value): 0.853 (active) | normalized growth (locus YNL307C, strain MCK1 (second series), stronger effect = lower value): 0.205 (active) | normalized growth (locus YOL078W, strain AVO1, stronger effect = lower value): 0.842 (active) | normalized growth (locus YOL136C, strain PFK27, stronger effect = lower value): 0.429 (active) | normalized growth (locus YOR061W, strain CKA2, stronger effect = lower value): 0.589 (active) | normalized growth (locus YOR119C, strain RIO1, stronger effect = lower value): 0.273 (active) | normalized growth [7]: 0.369 (active) | normalized growth (locus YOR329C, strain SCD5, stronger effect = lower value): 0.856 (active) | normalized growth (locus YPL031C, strain PHO85, stronger effect = lower value): 0.392 (active) | normalized growth (locus YPL153C, strain RAD53, stronger effect = lower value): 0.224 (active) | normalized growth (locus YPL204W, strain HRR25, stronger effect = lower value): 0.3 (active) | normalized growth (locus YPL209C, strain IPL1, stronger effect = lower value): 0.868 (active) | normalized growth [8]: 0.558 (active) | normalized growth (locus YPR025C, strain CCL1, stronger effect = lower value): 0.863 (active) | normalized growth (locus YPR106W, strain ISR1, stronger effect = lower value): 0.882 (active) | normalized growth (locus YPR111W, strain DBF20, stronger effect = lower value): 0.868 (active) | normalized growth (strain NNK1, stronger effect = lower value): 0.835 (active) | normalized growth (strain TSCII, stronger effect = lower value): 0.799 (active)
